Results on 96 compounds are retold here after PubChem BioAssay AID588489 (Sanford-Burnham Center for Chemical Genomics, 2011).

Structures are written as SMILES. Out of some 360,000 compounds screened, about 1,300 (0.36%) were called active. The list comes from a sample in which actives are over-represented; it also holds similar structures and randomly drawn compounds. A number with no mark means an inactive call. Cut-off read from the data, not from the text of the source: active = inhibition above about 35% (passing the limit was not always enough); inactive = the rest.

Polyadenylate-binding protein 1 (Homo sapiens), sequence (P11940 whole entry, looked up): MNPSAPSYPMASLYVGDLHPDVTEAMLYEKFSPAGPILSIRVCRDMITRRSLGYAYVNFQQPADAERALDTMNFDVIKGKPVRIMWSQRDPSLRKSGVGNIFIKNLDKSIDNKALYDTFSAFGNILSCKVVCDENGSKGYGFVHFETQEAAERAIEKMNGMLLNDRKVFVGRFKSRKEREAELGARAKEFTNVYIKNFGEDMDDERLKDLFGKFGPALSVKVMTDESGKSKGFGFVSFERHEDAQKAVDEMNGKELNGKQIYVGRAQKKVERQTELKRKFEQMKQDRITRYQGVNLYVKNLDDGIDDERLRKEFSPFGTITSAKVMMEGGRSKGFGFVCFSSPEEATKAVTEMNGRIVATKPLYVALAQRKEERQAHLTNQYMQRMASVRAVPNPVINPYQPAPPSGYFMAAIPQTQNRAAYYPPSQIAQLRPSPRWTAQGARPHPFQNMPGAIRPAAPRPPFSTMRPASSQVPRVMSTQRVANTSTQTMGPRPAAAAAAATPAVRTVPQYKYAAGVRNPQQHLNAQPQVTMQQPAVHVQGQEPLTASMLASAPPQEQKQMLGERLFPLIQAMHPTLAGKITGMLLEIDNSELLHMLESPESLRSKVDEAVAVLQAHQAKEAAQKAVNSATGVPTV

This assay addresses Polyadenylate-binding protein 1 (Homo sapiens) (UniProt P11940). In words: inhibitors of PABP1 MLLE–PAM2 peptide binding, primary screen, biochemical, fluorescence polarization, FITC-PAM2, GST-MLLE (AID 588489).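 Note: plate controls were DMSO wells with GST-MLLE for no effect and wells lacking GST-MLLE protein for full effect.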 Particulars: at 20 µM, active compounds read high.
For the compound `Cc1cccc(NC(=O)CSc2nnc(NC(=O)CN3CCOCC3)s2)c1`, the inhibition (in general, the change of the read-out against control, counted positive when it falls) was -8.76%.

For the compound `Cc1ccc(C2=NN(C)c3nc4ccccc4n3C2)cc1`, the inhibition was -3.04%.

Regarding `Cc1cc(C)cc(C(=O)N2CCN=C2SCc2ccc([N+](=O)[O-])cc2)c1`, the inhibition is 34.7%.

`CCn1ncc(C2=NOC(C(=O)Nc3ccccc3C(=O)OC)C2)c1C` (stereo unspecified): the inhibition is 10.5%.

For the compound `O=C1c2cccc(OCC(=O)N3N=C(c4cccs4)CC3c3ccc(F)cc3)c2CCN1Cc1ccccc1` (stereo unspecified), the inhibition was 0.32%.

On to `Cc1c(C)c(C)c(S(=O)(=O)NCCc2ccccn2)c(C)c1C`, for which the inhibition is -6.36%.

With `CCN(CC)C(=O)COc1coc(CN2CCN(Cc3ccccc3)CC2)cc1=O`, the inhibition was 9.67%.

In the case of `CC(C)(C)n1nc2c(c1NC(=O)c1cc3ccccc3o1)CSC2`, the inhibition was 47.2% (active).

Turning to `CCOC(=O)CNC(=O)CSc1nc2cccnc2n1CC`, the inhibition is 0.93%.

Turning to `Cc1ccnc(SC2CC(=O)N(c3ccccc3)C2=O)n1` (stereo unspecified), the inhibition was 38.2% (active).

With `Cc1csc(NC(=S)Nc2cccc(Cl)c2)n1`, the inhibition is 35.5% (active).

On to `Cc1ccc(C(=O)N/N=C\c2cc(Br)c(Br)o2)cn1`, for which the inhibition was 69.9% (active).

For the compound `Cc1ccccc1NC(=O)CSC1=NCCN1`, the inhibition is 16%.

For the compound `COC(=O)c1c(C)[nH]c(C)c1-c1ccc([N+](=O)[O-])cc1`, the inhibition is -2.95%.

Regarding `COc1ccc(-c2nc(CS(=O)CC(=O)NCc3cccnc3)c(C)o2)cc1OC` (stereo unspecified), the inhibition is 23.2%.

`O=C(CSc1nnnn1-c1ccccc1)NCc1ccco1`: the inhibition was -13.1%.

As for `COc1ccc(N/N=C2/CCCCC2=O)cc1`, the inhibition was 44.5% (active).

On to `O=c1[nH]c(=O)c2nc3ccccc3nc2[nH]1`, for which the inhibition is 53.2% (active).

With `NC(=S)c1ccc(C(N)=S)o1`, the inhibition was 37.7% (active).

As to `CCc1cc2cc(OC)ccc2nc1SCC(=O)Nc1cc(OC)c(OC)cc1C(=O)O`, the inhibition was 19.2%.

For `CC(=O)Nc1ccc(SCC(=O)Nc2ccccc2Oc2ccccc2)cc1`, the inhibition was 38.1% (active).

Consider `C=CC1=C(C(=O)O)N2C(=O)[C@@H](NC(=O)/C(=N/OCC(=O)O)c3csc(N)n3)[C@H]2SC1`, for which the inhibition was 30.8%.

Turning to `CCCCNC(=O)C1(c2ccc(OC)cc2)CCOCC1`, the inhibition was -4.07%.

For `O=Cc1c(Cl)cccc1Cl`, the inhibition is 9.74%.

On to `CC(C)N(C(=O)Cn1cc(SCC(=O)N2CCCC2)c2ccccc21)C(C)C`, for which the inhibition was -0.1%.

On to `Cc1nnc(SCC(=O)N2CCOCC2)[nH]c1=O`, for which the inhibition is 11.7%.

Take `O=C(CSC(=S)N1CCCCC1)c1c(F)cccc1F`: the inhibition is -3.59%.

Turning to `Cc1[nH]c(N)nc(=S)c1CCCNc1ccccc1`, the inhibition is 40.1% (active).

As for `CC(=O)NC(CC(=O)Nc1cccc(S(=O)(=O)N2CCCC2)c1)c1ccccc1` (stereo unspecified), the inhibition is -16.4%.

With `COCC(C)N=CC1=C(O)CC(C)(C)CC1=O` (stereo unspecified), the inhibition is 6.93%.

Consider `CCOC(=O)c1c(NC(=O)C2CCN(S(=O)(=O)c3ccc(Cl)cc3)CC2)sc2c1CCCC2`, for which the inhibition is 1.94%.

In the case of `COC(=O)C1=C(C(=O)OC)C(c2cc([N+](=O)[O-])ccc2O)c2sc(=O)[nH]c2S1` (stereo unspecified), the inhibition was 40.3% (active).

For `COc1cc(/C=C/C(=O)OCC(=O)NCCCc2ccccc2)ccc1O`, the inhibition is 7.53%.

On to `CC(=O)Nc1cc(-c2ccc(N3CCN(C)CC3)cc2)cn2c(-c3ccc(F)cc3)cnc12`, for which the inhibition is -30.8%.

For the compound `COCCNC(=O)CSc1nc(N)c(NC(=O)c2ccco2)c(=O)[nH]1`, the inhibition was -1%.

As for `Nc1cccc2c1C(=O)N(Cc1nnc(-c3ccccc3Br)o1)C2=O`, the inhibition is 41.2% (active).

Regarding `COc1ccc(Nc2ccc([N+](=O)[O-])cn2)cn1`, the inhibition was 48.7% (active).

In the case of `COc1cccc(-n2c(=S)sc3c(=O)n(-c4ccccc4OC)c(SCC4OCCO4)nc32)c1`, the inhibition is -1.94%.

Consider `CC(=O)Nc1ccc(N2C(=O)CC(Sc3nccc(C)n3)C2=O)cc1` (stereo unspecified), for which the inhibition was 20.5%.

As for `CCOc1cc(C(=S)N2CCOCC2)ccc1OS(=O)(=O)c1ccc(Br)cc1`, the inhibition was 8.34%.

As to `Nc1nc(C23CC4CC(CC(C4)C2)C3)cs1`, the inhibition is -0.54%.

`Cc1cccc(OCCNC(=S)NC(=O)c2cccnc2)c1`: the inhibition was 22%.

For the compound `NC(CSC12CC3CC(CC(C3)C1)C2)C(=O)O` (stereo unspecified), the inhibition was 11.7%.

On to `Cc1nn(C)c(Oc2ccc(Cl)cc2)c1C=O`, for which the inhibition was -2.27%.

As to `CCC(=O)NNc1cc(=O)c2c(=O)n(C)c(=O)n(C)c2[nH]1`, the inhibition is -6.2%.

Regarding `CCOC(=O)c1c(NC(=O)C(C)Sc2c[nH]c3ccccc23)sc2c1CCC2` (stereo unspecified), the inhibition is 2.56%.

On to `COc1ccc(-c2nc(CS(=O)CC(=O)NCc3ccccc3)c(C)o2)cc1OC` (stereo unspecified), for which the inhibition is 19.8%.

`CCc1noc(C)c1C(=O)N1CCCC(N2CCN(c3ccc(F)cc3)CC2)C1` (stereo unspecified): the inhibition is -6.88%.

Consider `CC(C)(C)[C@H]1C=C(C(=O)NCc2ccccc2)O[C@@H](OCc2ccc(CO)cc2)C1`, for which the inhibition is -0.14%.

Consider `Cc1ccc(NC(=S)Nc2ccc(F)cc2)cc1`, for which the inhibition is 37.8% (active).

In the case of `Cc1ccc(N/N=C2\COC(C)(C)CC2=O)cc1`, the inhibition is -0.27%.

For `CCN1C(=O)[C@H]2[C@@H](c3ccc(C)cc3)N3C(=O)N(c4cccc(Br)c4)C(=O)[C@@]3(CC)[C@H]2C1=O`, the inhibition was 11.2%.

Turning to `Cc1ccc(C2SCC(=O)N2c2ccccc2)cc1` (stereo unspecified), the inhibition is 48.1% (active).

`COCCCNC(=O)Cc1ccc(-n2c(C)nc3cccnc32)cc1`: the inhibition was 18.3%.

On to `CC1=NOC(=O)/C1=C\c1ccccc1`, for which the inhibition is 25.2%.

Take `COCCOC(=O)c1sc(=S)n(CCOC)c1N`: the inhibition was 49.3% (active).

Consider `COc1ccc(/C=N/Nc2ncnc3sc4c(c23)CCCC4)cc1O`, for which the inhibition is -12.9%.

Consider `CCOc1ccccc1N1C(=O)CC(Sc2nccc(C)n2)C1=O` (stereo unspecified), for which the inhibition is 20.7%.

`NS(=O)(=O)c1ccc(NC(=S)Nc2ccc(Br)c(Cl)c2)cc1`: the inhibition was 33.2%.

Regarding `CC(=O)N(c1ccc2oc(=O)sc2c1)S(=O)(=O)c1ccc(C)cc1`, the inhibition is 41.1% (active).

With `CCc1ccc2c(c1)C1(NN=C(c3ccccc3)S1)C(=O)N2` (stereo unspecified), the inhibition was 45.2% (active).

As for `CC(CC(=O)N1CCN(S(=O)(=O)c2ccccc2)CC1)n1cncn1` (stereo unspecified), the inhibition was 21.2%.

For the compound `COc1ccc(C(C#N)Nc2ccc(C)cc2)cc1` (stereo unspecified), the inhibition is -0.36%.

Turning to `CC(Sc1ccc(S(=O)(=O)N2CCN(C)CC2)cn1)C(=O)NC1CCCC(C)C1C` (stereo unspecified), the inhibition is -9.12%.

Take `Cc1cccc(N(C(=O)Cc2cccs2)C(C(=O)NC2CCCC2)c2ccsc2)c1` (stereo unspecified): the inhibition was -14.8%.

In the case of `COc1ccccc1C(=O)Oc1ccc(N2C(=O)CCC2=O)cc1`, the inhibition was -2.33%.

For `CCOC(=O)c1c(C)[nH]c(C2=NNC(=NC(C)COC)SC2)c1C` (stereo unspecified), the inhibition is -90.6%.

Take `CN(C(=O)CN1C(=O)S/C(=C\c2ccccc2F)C1=O)C1CCS(=O)(=O)C1` (stereo unspecified): the inhibition was 34%.

`Cn1nnc(NC(=S)NC(=O)c2ccccc2)n1`: the inhibition was 26.2%.

Regarding `CC(C)=CCN1CCN(Cc2cc3ccccc3[nH]2)CC1CCO` (stereo unspecified), the inhibition was -5.44%.

As to `Cc1ccccc1NC(=O)N1CCCC1C(=O)NCc1ccccc1` (stereo unspecified), the inhibition was -5.08%.

With `CC(C)(C)OC(=O)N/N=C/c1ccc(C(=O)O)cc1`, the inhibition was -10.6%.

Consider `Cc1nc([N+](=O)[O-])nn1C12CC3CC(CC(Br)(C3)C1)C2`, for which the inhibition is 39.5% (active).

Take `O=C(Cc1ccc(F)cc1)N1CCN=C1SCc1cccc([N+](=O)[O-])c1`: the inhibition was -6.14%.

On to `Cc1cc(-c2csc(N)n2)c(C)n1-c1ccccc1`, for which the inhibition is -12.2%.

With `CC(=O)Oc1ccc(N(C(C)=O)S(=O)(=O)c2ccc3ccccc3c2)cc1Br`, the inhibition was -22.5%.

Consider `CCOC(=O)C1CCCCN1Cc1ccc(OC)c(OC)c1OC` (stereo unspecified), for which the inhibition was 0.49%.

`COc1ccc(Br)cc1C(=O)Nc1cccc(C)c1C`: the inhibition was 21.9%.

`O=C1NCCn2nc3ccccc3c21`: the inhibition was 0.33%.

On to `O=C1[C@@H](c2ccccc2)[C@@H](c2ccccc2)N1c1cccnc1`, for which the inhibition is -0.26%.

With `Cc1cc(C)c2c(-n3cccc3)c(C(=O)NNS(=O)(=O)c3ccc(F)cc3)sc2n1`, the inhibition was -3.3%.

As to `COc1ccc(C(c2nnnn2C2CCCC2)N2CCN(C/C=C/c3ccccc3)CC2)cc1` (stereo unspecified), the inhibition was 9.42%.

Turning to `CC1COc2ccccc2N1C(=O)c1ccc(F)cc1` (stereo unspecified), the inhibition is -13.6%.

For `O=S(=O)(NC(=S)Nc1ccccc1)c1ccc(F)cc1`, the inhibition is 33.4%.

In the case of `C=C1c2cccc(OC)c2O[C@H](C(=O)OCC)[C@@H]1CCCCCC`, the inhibition was -73.6%.

`C=CCC(NCCCO)c1cccc(OC)c1OC` (stereo unspecified): the inhibition is 9.54%.

Turning to `CC(C)N(Cc1nnc(-c2ccccc2Br)o1)C(=O)c1cc(Cl)nc2ccccc12`, the inhibition is -1.33%.

As to `O=C(CN1C(=O)c2ccc([N+](=O)[O-])cc2C1=O)Nc1nnc(C2CC2)s1`, the inhibition is -18.6%.

In the case of `O=S(=O)(NCc1ccccn1)c1ccc(Br)s1`, the inhibition is -6.68%.

For the compound `COc1cc(/C=C2/C(=O)ON=C2C)ccc1OCc1cccc(F)c1`, the inhibition was 41.5% (active).

For `CC(C)CCn1cnc2c1c(=O)n(CC(=O)NC(N)=O)c(=O)n2Cc1ccccc1`, the inhibition was -0.54%.

As to `COc1ccc2c(c1)C(NS(=O)(=O)OCC(Cl)(Cl)Cl)CCC2` (stereo unspecified), the inhibition was -0.88%.

With `CC[N+]1(CC)CC2=Cc3ccccc3CC2C1` (stereo unspecified), the inhibition is -5.91%.

For `COc1ccccc1C(=O)NC(=S)Nc1ccccc1N1CCCCC1`, the inhibition is 14.7%.

In the case of `O=C(N/N=C/c1ccc(Br)o1)c1cncc(Br)c1`, the inhibition is 6.99%.

Take `COC(=O)C1=C(Nc2ccc(C)cc2)C=C(C)C(C(=O)OC)C1c1ccc(F)cc1` (stereo unspecified): the inhibition was -12%.
